ClpP mod = qHTS Assay for Activators of ClpP | purified B. subtilis ClpP, FRET peptide cleavage, 20 min | Potency, µM (top dose mostly 57.5 µM) | hit rate 1.9% among 340,000 | AID 651965, 2013; active = well fitted falling curve with a large enough effect; inconclusive = small, poorly fitted or top-dose-only effect; inactive = no such curve, though single readings can be large or run the other way; note: the source files actives as falling curves though it sought activators and does not explain the sign; nearly all actives have a fitted effect of over 65% in size
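FRET quenching reversal measured ClpP activation: 10 microg/mL B. subtilis ClpP at pH 8 with the FRET-FV decapeptide, read at 430 nm after 320 nm excitation. The 20-min minus 0-min signal was scaled between DMSO/no-enzyme wells and ADEP (5.8 microM final).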
TDP1 inh = qHTS Assay for Inhibitors of Tyrosyl-DNA Phosphodiesterase (TDP1); Tyrosyl-DNA phosphodiesterase 1 (Homo sapiens), Q9NUW8; recombinant TDP1, AlphaScreen DNA substrate cleavage; Potency, µM (doses to about 130 µM), most hits filed as inhibitors; hit rate 0.28% among 350,000; AID 485290, 2010; note: nearly all actives have a fitted effect of over 40% in size
Target sequence (Q9NUW8 whole entry, looked up): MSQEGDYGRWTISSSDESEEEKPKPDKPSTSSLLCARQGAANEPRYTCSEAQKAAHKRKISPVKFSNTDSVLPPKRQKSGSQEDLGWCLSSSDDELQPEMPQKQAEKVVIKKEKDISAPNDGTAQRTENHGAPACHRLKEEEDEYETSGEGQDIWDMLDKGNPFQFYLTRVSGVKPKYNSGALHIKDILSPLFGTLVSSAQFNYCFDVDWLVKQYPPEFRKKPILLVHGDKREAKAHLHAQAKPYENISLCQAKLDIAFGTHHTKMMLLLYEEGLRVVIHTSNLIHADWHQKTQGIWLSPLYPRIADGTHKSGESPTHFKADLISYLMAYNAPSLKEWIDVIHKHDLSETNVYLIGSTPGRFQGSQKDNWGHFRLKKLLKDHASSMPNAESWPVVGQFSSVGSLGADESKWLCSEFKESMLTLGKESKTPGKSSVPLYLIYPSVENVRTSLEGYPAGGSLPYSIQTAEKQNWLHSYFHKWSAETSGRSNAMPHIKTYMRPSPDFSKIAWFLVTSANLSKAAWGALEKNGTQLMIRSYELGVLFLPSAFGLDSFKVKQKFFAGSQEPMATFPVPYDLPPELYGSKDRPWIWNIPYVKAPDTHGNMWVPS
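Here, a 5' biotin and 3' phosphotyrosine-FITC DNA oligonucleotide reports Tdp1 activity: intact substrate bridges AlphaScreen beads, while cleavage leaves a 3' phosphate and drops signal. All incubations at room temperature.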
DT40 TDP1 no CPT = qHTS for Inhibitors of human tyrosyl-DNA phosphodiesterase 1 (TDP1): qHTS in cells in absence of CPT. DT40 Tdp1-/- hTDP1 cells, no CPT, ATP luminescence, 48 h. AID 686978, 2013. Potency, µM (doses to about 46.2 µM), usual class: inhibitors. hit rate 15% among 420,000; note: nearly all actives have a fitted effect of over 55% in size
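Luminescent ATP content (CellTiter-Glo) served as the growth readout. Knockout chicken DT40 cells expressing human TDP1 were exposed to compounds without camptothecin for a minimum 48 hr at 37 °C.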
TDP1 cell CPT = qHTS for Inhibitors of human tyrosyl-DNA phosphodiesterase 1 (TDP1): qHTS in cells in presence of CPT; chicken DT40 Tdp1-/-;hTDP1 cells + 20 nM CPT, ATP luminescence, 48 h; Potency, µM (series often up to 46.2 µM), actives largely listed as inhibitors; hit rate 12% among 420,000; AID 686979, 2013; note: nearly all actives have a fitted effect of over 55% in size
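Cell growth measured by CellTiter-Glo luminescence after a minimum 48 h, 37 C compound exposure with 20 nM CPT in Tdp1-knockout DT40 cells stably expressing hTDP1, seeded 400/well; qHTS titration format.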
Each line names hits and unclear results; the compound was inactive in the other large screens; ! = not active in a repeat. Rows were chosen to be rich in hits. Some 17% of all compounds tested hit in one or more screens of this group. Unless noted, calls come from the whole dose curve; as a rule, active = well fitted curve in the direction sought with a large enough effect; inconclusive = small, poorly fitted or top-dose-only effect, or another doubt; inactive = no such curve, though single readings can be large; an effect the other way counts as inactive or inconclusive.

COc1ccc(S(=O)(=O)NCc2ccc(C(=O)NCCN(C)Cc3ccccc3)cc2)cc1	DT40 TDP1 no CPT 21µM, TDP1 cell CPT 18µM (no result: TDP1 inh)
O=C(NC1CCCCC1)C(c1cccnc1)N(C(=O)CCl)c1ccccc1Cl (centres undefined)	DT40 TDP1 no CPT inconclusive, TDP1 cell CPT inconclusive
CCOc1ccccc1N(CC(=O)Nc1cc(OC)ccc1OC)S(=O)(=O)c1ccccc1	DT40 TDP1 no CPT inconclusive, TDP1 cell CPT inconclusive (no result: TDP1 inh)
CS(=O)(=O)c1ccc(S(=O)(=O)N2CCN(C(=O)C(O)c3ccccc3)CC2)cc1 (centres undefined)	none (no result: TDP1 inh)
O=C(c1cc2cc(Br)ccc2o1)N1CCCCC1	DT40 TDP1 no CPT 21µM, TDP1 cell CPT inconclusive (no result: ClpP mod)
Cc1ccc(CCNC(=O)CNC(=O)c2cccs2)cc1	none (no result: ClpP mod)
CCCCN1C(=O)c2ccccc2NC1c1ccc(OC)c(COc2ccc(NC(C)=O)cc2)c1 (centres undefined)	none (no result: ClpP mod, DT40 TDP1 no CPT, TDP1 cell CPT)
CCOC(=O)c1cc2c(=O)n3ccccc3nc2n(Cc2ccco2)c1=NC(=O)c1ccccc1OCC	DT40 TDP1 no CPT 18µM, TDP1 cell CPT inconclusive (no result: ClpP mod)
CN(c1ccccc1)S(=O)(=O)c1ccccc1Br	DT40 TDP1 no CPT inconclusive, TDP1 cell CPT inconclusive
Cc1ccccc1C(=O)Nc1c(-c2cccs2)c(=O)c2ccccc2n1C	DT40 TDP1 no CPT inconclusive, TDP1 cell CPT inconclusive
O=C(c1ccccc1Cl)N1CCCCC1CCN1CCCCC1 (centres undefined)	none
Cc1ccccc1N=C1c2ccccc2C(=O)C1[N+](=O)[O-] (centres undefined)	DT40 TDP1 no CPT inconclusive
Cc1ccc(NC(=O)COC(=O)c2ccc(-n3cccn3)cc2)cc1C	none
COc1ccc(-c2nn(-c3ccccc3)cc2C(=O)NCCCn2ccnc2)cc1	TDP1 cell CPT inconclusive
COc1cc(NC(=O)c2ccc(C)cc2)c(OC)cc1NC(=O)CN1CCOCC1	DT40 TDP1 no CPT 16.4µM, TDP1 cell CPT inconclusive
CC(C)c1nn2c(=O)cc(COC(=O)CNC(=O)c3ccccc3)nc2s1	none
O=C(CSc1ncnc2sc3c(c12)CCCC3)c1ccco1	ClpP mod inconclusive, DT40 TDP1 no CPT inconclusive, TDP1 cell CPT inconclusive
CCCCCCCCCCCCCCCC(C)C1=NCCN1 (centres undefined)	TDP1 cell CPT inconclusive (no result: TDP1 inh)
CCOc1cc2[nH]c(=O)n(Cc3ccccc3)c(=O)c2cc1OCC	ClpP mod 12.6µM
CCCCC(=O)NCCNc1nc2c(c(=O)n(C)c(=O)n2C)n1Cc1ccc(F)cc1	DT40 TDP1 no CPT inconclusive
CC(=O)c1cccc(NC(=O)C2Cc3c(-c4ccc5c(c4)OCO5)ccnc3O2)c1 (centres undefined)	DT40 TDP1 no CPT 11.6µM, TDP1 cell CPT 13µM (no result: TDP1 inh)
COc1ccc(-c2cc3nc(NCCN4CCCC4)n(C)c(=O)c3s2)cc1OC	DT40 TDP1 no CPT 18µM, TDP1 cell CPT inconclusive (no result: TDP1 inh)
CCc1nc(SCC(=O)NCCc2ccccc2)c2oc3ccccc3c2n1	DT40 TDP1 no CPT inconclusive, TDP1 cell CPT 20.6µM
COc1cc2nc(CSc3nc(-c4ccc(F)cc4)cs3)[nH]c(=O)c2cc1OC	DT40 TDP1 no CPT inconclusive, TDP1 cell CPT 14.6µM
Cc1ccc(CCNC(=O)C2CCN(S(=O)(=O)c3ccc4c(c3)NC(=O)C(C)S4)CC2)cc1 (centres undefined)	DT40 TDP1 no CPT 18µM, TDP1 cell CPT inconclusive (no result: ClpP mod)
CCCCCCC=C1CCC(CN2CCCC2)C1=O (centres undefined)	DT40 TDP1 no CPT 4.1µM, TDP1 cell CPT 2.9µM (no result: TDP1 inh)
O=C(Nc1cccc(Oc2ccccc2)c1)C1Cc2c(-c3ccccc3)ccnc2O1 (centres undefined)	DT40 TDP1 no CPT inconclusive, TDP1 cell CPT 23.1µM (no result: TDP1 inh)
COc1ccc(Cn2c(=O)[nH]c3cc(C(=O)Nc4ccccc4C)ccc32)cc1	none (no result: TDP1 inh)
Cn1c(NCCc2ccncc2)nc2cc(-c3ccsc3)sc2c1=O	DT40 TDP1 no CPT 13µM, TDP1 cell CPT 21µM (no result: TDP1 inh)
O=C(c1ccc2c(c1)N(Cc1ccc(F)cc1)C(=O)c1ccccc1S2(=O)=O)N1CCCC1	DT40 TDP1 no CPT 16µM, TDP1 cell CPT 23µM
COc1ccc(N2CC(NC(=O)CCCc3ccccc3)CC2=O)cc1 (centres undefined)	none
CCC1CN(C(=O)N2CCC(C(=O)NCCc3ccc(OC)cc3OC)CC2)c2ccccc2O1 (centres undefined)	DT40 TDP1 no CPT inconclusive, TDP1 cell CPT 26µM
CCCOC(=O)c1ccc(NC(=O)c2ccccc2OC)cc1	DT40 TDP1 no CPT inconclusive, TDP1 cell CPT inconclusive (no result: ClpP mod)
Cc1ccc(NC(=O)CSCc2cnn(-c3ccccc3)c2-n2cccc2)c(C)c1	DT40 TDP1 no CPT 16.4µM, TDP1 cell CPT inconclusive
CC/C(=N\N=C(/CC)c1ccccc1N)c1ccccc1N	DT40 TDP1 no CPT 23µM, TDP1 cell CPT 29µM (no result: ClpP mod, TDP1 inh)
COc1ccc(CCNC(=O)[C@H](C)N2C(=O)N3CCc4c([nH]c5ccccc45)[C@@]3(C)C2=O)cc1OC	DT40 TDP1 no CPT inconclusive, TDP1 cell CPT inconclusive (no result: TDP1 inh)
COc1ccc(OCc2cc(C(=O)NC3Cc4ccccc4C3)no2)c(Cl)c1	DT40 TDP1 no CPT 3.7µM, TDP1 cell CPT 3.3µM
Cc1cc(C(=O)CN2C(=O)C(=O)N(C3CCCC3)C2=O)c(C)n1CCc1ccc(F)cc1	DT40 TDP1 no CPT inconclusive, TDP1 cell CPT 18.4µM
CCn1c(SCC(N)=O)nnc1-c1cc2c(C)nn(-c3ccccc3)c2s1	DT40 TDP1 no CPT 29.1µM, TDP1 cell CPT inconclusive
CC(=O)OC1CC[C@]2(C)C(CC(OC(C)=O)[C@@]3(C)C4=CC(=O)OC(c5ccoc5)[C@]4(C)CCC23)C1(C)C (some centres undefined)	DT40 TDP1 no CPT 21µM, TDP1 cell CPT inconclusive (no result: ClpP mod)
CCc1nnc(NC(=O)[C@@H](NC(=O)c2cc(OC)cc(OC)c2)C(C)C)s1	none
CC(=O)c1ccc(NC(=O)c2ccccc2-c2ccccc2C(=O)O)cc1	none (no result: ClpP mod, TDP1 inh)
CCCCNC(=O)CSc1nc2ccccc2nc1Cc1ccc(C)cc1	none
CCN(C(=O)Cn1nnc2sc3c(c2c1=O)CCC(C(C)(C)C)C3)c1cccc(C)c1 (centres undefined)	DT40 TDP1 no CPT 20.6µM, TDP1 cell CPT 16.4µM
Cn1cc([N+](=O)[O-])c(C(=O)NNC(=O)c2ccc([N+](=O)[O-])cc2Cl)n1	none (no result: ClpP mod)
COc1cccc(OCCOCC(O)CN2CCN(Cc3ccc(Cl)cc3)CC2)c1 (centres undefined)	DT40 TDP1 no CPT inconclusive
CCCc1nn2c(=O)cc(COC(=O)c3ccc(NC(=O)c4cccs4)cc3)nc2s1	DT40 TDP1 no CPT 21µM, TDP1 cell CPT inconclusive
CN(C(=O)CSc1nc2ccc(NC(=O)CCc3ccccc3)cc2s1)c1ccccc1	DT40 TDP1 no CPT 15µM, TDP1 cell CPT 18µM
